Experimental data: PubChem BioAssay (NCI)
The panel holds about 83,000 compounds, 20% with a hit somewhere; the sample as a whole holds those more often.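 A percent growth of 40 corresponds to 60% growth inhibition; 0 means no net growth; -100 means all cells died. Active threshold: below 10.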 A number with no mark means an inactive call. The source made the active and inactive calls.

These compounds were tested on MALME-3M melanoma (assay: NCI-60 one-dose screen, 48 h (100 = growth as untreated, 0 = no growth, -100 = all killed)). Conditions: 10 µM unless noted.
For `O=C(CSc1nc2ccc([N+](=O)[O-])cc2[nH]1)Nc1ccc(F)c(Cl)c1`, the growth was -5.67% (active).
In the case of `Cc1cc(C)c(O)c(CNCCCCCCNCc2cc(C)cc(C)c2O)c1`, the growth is reported as -81.9% (active).
`CS(=O)(=O)c1cccnn1` gave a growth of 88.8%.
Work on `Cc1ccc(S(=O)(=O)Nc2ccccc2)cc1N` yielded a growth of 133%.
`Nc1cc(C(=O)O)[nH]c(=S)n1` showed a growth of 89.8%.
`COc1ccc(-c2nc3ccccn3c2/C=C/C(=O)c2cc(OC)c(OC)c(OC)c2)cc1OC` was tested, and the growth was 45.9%.
`O=C(Nc1cccc2cccnc12)c1cc(C(=O)c2ccc(Cl)cc2)n2ccc(-c3ccncc3)cc12` was tested, and the growth was 90.7%.
`Cc1cccc(C[C@H](NC(=O)Nc2ccc(C)cc2F)C(=O)N[C@@H]2C(=O)N3C[C@H](O)C[C@H]3C(=O)N3CCN(C)C[C@H]3C(=O)N[C@@H](C)C(=O)N3C[C@H](C)C[C@H]3C(=O)O[C@H]2C)c1` was tested, and the growth was 39.9%.
For `O=C1COCCN1c1ccc(NCc2cn(Cc3cccc4ccccc34)c3ccccc23)cc1`, the growth was 90.1%.
`COc1ncnc2c(-c3ccccc3)cn(COCc3ccccc3)c12` showed a growth of 51.9%.
In the case of `O=C1CN(Cc2ccc(C(=O)NO)cc2)C(=O)[C@@H](Cc2ccccc2)N1`, the growth is reported as 94%.
`CC(C)C1=NOC(=O)C1=Cc1cn(-c2ccco2)nc1-c1ccccc1` was tested, and the growth was 104%.
With `c1ccc(-c2nnc(-c3c[nH]c4ncccc34)s2)cc1` the growth was 88%.
`COCCCNc1nc(NC(=O)c2cc(Br)cc(C(F)(F)F)c2)cc(-c2cccnc2)n1` was tested, and the growth was 99.7%.
